Cycloheximide cs – affects cycloheximide protein synthesis inhibition readout, counter-screen; cell reporter, cycloheximide protein synthesis inhibition counterscreen; max response, %; actives 12% (n = 300,000); AID 2314; in the data active = max response mostly above about 13%, no sharp cut-off; inactive = mostly below about 14%; also: read at 38.3 µM for the half of the compounds with a filed dose; 0% is about no effect
TbPYK inhibitor – blocks Trypanosoma brucei pyruvate kinase; Q57TT1; TbPYK enzyme, Kinase-Glo Plus ATP luminescence, 45 min; Potency, µM (titrated, usually from 76.8 µM), inactives show top-dose activity, negative = inhibition, usual class: inhibitors; actives 0.12% (n = 410,000); also: potency is read from the fitted curve at half-maximal effect; % is scaled to controls: 0 for no effect and ±100 for the full control effect; nearly all actives have a fitted effect of over 50% in size
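Quantitative HTS: titrated library compounds versus trypanosomal pyruvate kinase in TEA buffer (pH 7.2) containing KCl, MgCl2, BSA and Tween-20. Reactions were initiated with ADP, 130 uM final. Kinase-Glo Plus luminescence was read after 45 min at RT.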
RE007 growth inh – less growth of the S. pombe RE007 Vpr strain | S. pombe RE007 Vpr strain, BacTiter-Glo ATP luminescence, 24 h | Potency, µM (highest dose often 92.2 µM), without a hit: at the highest dose activity change, negative = less growth, hits mostly inhibitors | actives 0.21% (n = 360,000); active = well fitted falling curve with a large enough effect; inconclusive = small, poorly fitted or top-dose-only effect; inactive = no such curve, though single readings can be large or run the other way; also: potency is read from the fitted curve at half-maximal effect; % is scaled to controls: 0 for no effect and ±100 for the full control effect; nearly all actives have a fitted effect of over 50% in size
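Fission yeast strain RE007, carrying one chromosomally integrated HIV-1 vpr copy, was seeded at OD 0.01 in PMG+AL medium with 23 nL pinned compound. After 24 h at 30 °C and 99% humidity, viability was read by BacTiter-Glo luminescence.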
FBPA Giardia inh – inhibitors of Giardia lamblia fructose-1,6-bisphosphate aldolase. Potency, µM (titrated, usually from 59.6 µM), without a hit: at the top dose activity, negative = inhibition, usual class: inhibitors. purified Giardia FBPA. AID 2451. actives 0.71% (n = 290,000); also: potency is read from the fitted curve at half-maximal effect; % is scaled to controls: 0 for no effect and ±100 for the full control effect; nearly all actives have a fitted effect of over 55% in size
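40 nM FBPA preincubated 10 min at RT with compound (up to 57.5 uM final), then substrate plus GAPDH/TPI/NAD/arsenate coupling and diaphorase/resazurin added. Fluorescence read after 20 min at RT, 525/598 nm.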
LmPK inhibitor – blocks Leishmania mexicana pyruvate kinase activity. AID 1721. Q27686. actives 0.37% (n = 290,000). purified LmPK, Kinase-Glo ATP luminescence, 1 h. Potency, µM (doses to about 57.5 µM), for the others: top-dose activity change, negative = inhibition, usual class: inhibitors; also: potency is read from the fitted curve at half-maximal effect; % is scaled to controls: 0 for no effect and ±100 for the full control effect
Target sequence (Q27686 whole entry, looked up): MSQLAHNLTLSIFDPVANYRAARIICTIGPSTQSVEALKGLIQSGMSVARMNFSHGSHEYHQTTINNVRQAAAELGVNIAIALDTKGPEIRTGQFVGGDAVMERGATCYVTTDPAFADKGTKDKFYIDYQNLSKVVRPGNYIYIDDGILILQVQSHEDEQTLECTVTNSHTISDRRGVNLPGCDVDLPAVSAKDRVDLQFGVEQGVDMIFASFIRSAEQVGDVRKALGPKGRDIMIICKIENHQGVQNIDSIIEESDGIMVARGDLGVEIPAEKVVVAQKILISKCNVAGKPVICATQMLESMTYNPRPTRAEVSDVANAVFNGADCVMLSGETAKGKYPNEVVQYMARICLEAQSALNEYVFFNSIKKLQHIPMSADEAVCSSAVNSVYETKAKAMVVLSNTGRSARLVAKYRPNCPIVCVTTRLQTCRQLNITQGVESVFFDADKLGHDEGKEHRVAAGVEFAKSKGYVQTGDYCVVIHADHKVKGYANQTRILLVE
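qHTS format; LmPK 0.1 nM; substrates PEP 0.5 mM and ADP 0.1 mM. One-hour room-temperature incubation, then coupled luciferase luminescence; 0.5 nM enzyme wells mark activation.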
Shiga toxin inh – Shiga toxin inhibition; Vero cells, Shiga toxin protein synthesis inhibition reporter; actives 9.2% (n = 290,000); inhibition, % at 38.7 µM; AID 2315; in the data active = inhibition mostly above about 28%, no sharp cut-off; inactive = mostly below about 43%; also: 0% is about no effect
Starred values were filed as active, the others as inactive; u = inconclusive; x = no result given; [ ] = another dose, or the depositor's remark. The full list was thinned out, with hits kept by preference. Unless noted, calls follow the shape of the dose curve; as a rule, active = well fitted curve in the direction sought with a large enough effect; inconclusive = small, poorly fitted or top-dose-only effect, or another doubt; inactive = no such curve, though single readings can be large; an effect the other way counts as inactive or inconclusive.

SMILES | Cycloheximide cs | TbPYK inhibitor | RE007 growth inh | FBPA Giardia inh | LmPK inhibitor | Shiga toxin inh
O=C1Nc2ccccc2C(=O)C1(Cl)Cc1ccccc1 (stereo unspecified) | -1 | 4.5µM* | -2% | -19% | -1% | 17
COc1ccc(CNC(=O)c2cc(-c3ccc(C)c(C)c3)n[nH]2)cc1 | x | -4% | x | x | x | x
Clc1ccc(N=c2ssnc2Cl)cc1 | 11 | 25µM* | u | u | 0% | 40*
CN1CCN(/C=N/c2sc3c(c2C#N)CCCCC3)CC1 | 46* | -4% | -8% | 1% | 0% | 89*
Cc1cccc(C(=O)NCC(=O)NCCCSc2ccccc2)c1 | x | -2% | 19% | x | x | x
CCCCC(CC)CNC(=O)C(=O)c1ccccc1NC(C)=O (stereo unspecified) | -2 | -1% | 18% | 6% | 0% | -14
CN(C)c1ccc(N=Nc2ccc(S(N)(=O)=O)cc2)cc1 | 52* | -5% | 20% | 4% | -6% | 89*
O=C(CC1C(=O)NCCN1CC1CCCCC1)NCc1cc(F)ccc1F (stereo unspecified) | -3 | -22% | -23% | 7% | -3% | -3
Cc1onc(-c2c(F)cccc2Cl)c1C(=O)Nc1nc2ccccc2[nH]1 | 59* | -3% | 4% | 6% | 11% | 60*
O=C(CCl)N=c1sccn1Cc1ccccc1Cl | 9 | -4% | 23% | 2% | 0% | 17
COc1cc(CNc2ccc(S(N)(=O)=O)cc2)ccc1OCc1ccccc1F | x | -8% | -11% | x | x | x
Cc1ccccc1-c1nc(Cc2ccccc2)no1 | 51* | 0% | 5% | 10% | -9% | 69*
COc1cccc(C(=O)NC2=NCCS2)c1 | 29* | 3% | 7% | -2% | -21% | 41*
COc1ccc(C(=O)N/N=C(/C)c2cccc(NC(=O)c3ccccc3F)c2)cc1 | 20 | 1% | -9% | x | -2% | 25
O=c1ccccn1CCOc1ccccc1Cl | 19* | -7% | -20% | 1% | -3% | 45*
O=C(/C=C/c1cccc(O)c1)c1ccc(N2CCOCC2)cc1 | 38* | -3% | -17% | -8% | -5% | 102*
CCn1c(CNC(C)=O)nnc1SCC(=O)c1ccc(Br)cc1 | 3 | -17% | 10% | -23% | 0% | 13
Cc1nc2ncccn2c1-c1csc(Nc2ccc(O)cc2)n1 | 12 | 10% | -22% | -24% | 7% | 33
COc1ccc(-c2cc(C(=O)Nc3ccc(F)cc3F)no2)cc1 | -1 | 2% | 5% | 5% | 2% | 1
COc1cc(NC(=O)COc2cc3oc(=O)cc(C)c3cc2Cl)cc(OC)c1OC | 18 | -12% | -6% | 15% | -1% | -5
O=C(CSc1ccc2c(c1)OCCO2)Nc1ccc2c(c1)OCO2 | 15* | 1% | -18% | 0% | 5% | -12
Cc1cccc(NC(=O)c2cnn(-c3ccccc3)c2C)c1C | 27* | -7% | 6% | -9% | -5% | 41*
COc1ccc(C(=O)Nc2nnc(SCC(=O)Nc3ccc(NC(C)=O)cc3)s2)c(OC)c1 | 48* | 4% | -3% | x | -6% | 119*
CCOC(=O)CNC(=O)CSc1ncnc2c1cnn2-c1ccc(OC)cc1 | 29* | 9% | 3% | 1% | 0% | 16
c1ccc2[nH]c(SCc3cn4ccccc4n3)nc2c1 | 20* | -2% | -17% | -11% | -2% | 54*
SMILES | Cycloheximide cs | TbPYK inhibitor | RE007 growth inh | FBPA Giardia inh | LmPK inhibitor | Shiga toxin inh
CCOC(=O)c1ccccc1NC(=O)CSc1ccc(-c2sc(C)nc2C)nn1 | x | 1% | x | x | x | x
CC(=O)Nc1sc(N/N=C/c2ccc(C)cc2)nc1-c1ccc(C)cc1 | 52* | -11% | 3% | -11% | 22% | 71*
CCc1nc2ccc(C(=O)NCc3ccccc3OC)cn2c1N(CC)CCOC | x | -1% | -14%[18.4 µM] | x | x | x
O=C(CSCC(=O)N1CCOCC1)Nc1nc(-c2ccccc2)cs1 | 35* | -4% | 5% | -1% | 1% | 84*
CC(C)Cc1cc(C(=O)Nc2c(F)cc(F)cc2Br)no1 | 21 | 10% | -29% | -3% | 7% | 37*
COC(=O)c1ccc(NC(=S)NC(=O)c2c(Cl)cnn2C)cc1 | 3 | -17% | -13% | u | 0% | 8
CN(C)S(=O)(=O)c1ccc2nc(NC(=O)c3cccs3)sc2c1 | 41* | 6% | -12% | 10% | -15% | 70*
CC1(C)CC[C@]2(C(=O)O)CC[C@@]3(C)C(=CCC4[C@@]5(C)CCC(O)C(C)(C)C5CC[C@@]43C)C2C1 (stereo partly specified) | x | x | x | 5% | x | x
COCC(C)n1c(C)cc(C(=O)COC(=O)c2ccc3c(c2)NC(=O)CS3)c1C (stereo unspecified) | 15 | -8% | 11% | -9% | 3% | 27
Cc1ccc(NC(=O)Nc2cnccn2)cc1C | 28* | 2% | -16% | 2% | 2% | 96*
O=S(=O)(N/N=C1/CCCc2ccccc21)c1ccc(Br)cc1 | -1 | 1% | 1% | 0% | -1% | 2
C(=NNc1ccc2ccccc2n1)c1ccccn1 | x | -16% | 28µM* | x | x | x
Cc1nc(SCC(=O)c2cc(C)n(C3CC3)c2C)c2ccccc2n1 | x | 3% | 6% | x | x | x
CC[C@H]1C2=C3C(CC[C@H]4C(OCc5ccc(F)cc5C(F)(F)F)OC[C@](C)([C@@H]34)N(C(=O)OC(C)(C)C)C2)C(COC(C)=O)C1COC(C)=O (stereo partly specified) | x | x | x | -7% | x | x
O=C(CSc1ccccc1)Nc1ccc2c(c1)OCO2 | 47* | -1% | -17% | 17% | 3% | 65*
Cc1cc(C)nc(NC(=O)c2cccc(Br)c2)n1 | 0 | 0% | 10% | 2% | -5% | -5
C/C(=N\NC(=O)c1ccccc1C)c1cccnc1 | 31* | -11% | -6% | 24% | -8% | 106*
COc1ccc(/C=N/NC(=O)c2ccc(NC(=O)c3cccc([N+](=O)[O-])c3)cc2)c(OC)c1 | 13 | 2% | -1% | 1% | 2% | 20
CC(=O)Nc1ccc(NC(=O)CSc2nnc(-c3ccc4c(c3)OCO4)o2)cc1 | x | 0% | -9% | x | x | x
CC1CN(C(=O)CCC(=O)N2CCN(c3cccc(C(F)(F)F)c3)CC2)c2ccccc2O1 (stereo unspecified) | -4 | -6% | 7% | x | 7% | -10
O=C(Nc1ccon1)c1ccc(N2CCCCC2)c([N+](=O)[O-])c1 | 45* | 1% | 8% | -2% | 2% | 99*
CCOc1ccc(N/C=C/C(=O)c2ccc(C)cc2)c([N+](=O)[O-])c1 | 42* | -7% | -12% | 8% | 0% | 64*
COCCN(Cc1ccc(OC)cc1)c1c(C)nc2ccc(C(=O)Nc3ccc(NC(C)=O)cc3)cn12 | x | 5% | 0%[18.4 µM] | x | x | x

Assay outcomes from PubChem BioAssay.
